This is a sample that favours compounds with a hit; in the whole collection about 1.1% have one here.
NCOA2 inhibitor: human SRC2 (NCOA2) inhibition. HEK293 GAL4-SRC2 luciferase reporter, luminescence. Q15596. inhibition, % at 9 µM. actives 0.17% (n = 370,000);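 active = inhibition above the mean inhibition of all tested compounds plus 3 SD, set per campaign, cut at about 52% in these data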;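 note: 0% = DMSO treated cells and 100% = cells given Gossypol at 36 µM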
SRC1 inh: human NCOA1 inhibition; Q15788; HEK293 GAL4-SRC1 luciferase reporter, luminescence; inhibition, % at 3.6 µM; actives 0.12% (n = 360,000);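 active = inhibition above the campaign mean plus 3 SD, with each screening campaign given its own cutoff, cut at about 60% in these data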;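 note: 0% = DMSO treated cells and 100% = gossypol at 36 µM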
GalR3 antag: human GalR3 antagonism | O60755 | HEK293 GalR3-CNG cAMP membrane potential fluorescence; galR3 body fused to GalR1 C-terminus | inhibition, % at 3 µM | actives 0.44% (n = 360,000) | AID 651719;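 active = inhibition above the screen-wide average plus 3 SD, cut at about 13% in these data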;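 note: forskolin and galanin both at EC90 stimulate the cells; cAMP rise reported by CNG channel membrane potential dye signal; 0% = forskolin plus galanin with DMSO and 100% = forskolin alone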
Target sequence (O60755 1-299 limits assumed): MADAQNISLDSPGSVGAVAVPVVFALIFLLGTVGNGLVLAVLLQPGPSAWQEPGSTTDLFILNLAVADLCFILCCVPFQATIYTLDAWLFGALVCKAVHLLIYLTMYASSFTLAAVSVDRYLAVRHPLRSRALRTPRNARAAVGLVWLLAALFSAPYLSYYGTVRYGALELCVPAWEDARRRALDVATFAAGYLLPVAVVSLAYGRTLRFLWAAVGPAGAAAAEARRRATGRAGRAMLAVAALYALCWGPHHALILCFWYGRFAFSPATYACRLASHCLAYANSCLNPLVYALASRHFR
LRH-1 inv ag: NR5A2 inverse agonism in reporter assay; O00482; HEK293T StAR-luciferase reporter, LRH-1 transfected, 24 h; inhibition, % at 3.6 µM; actives 0.13% (n = 360,000); AID 602396;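 active = inhibition above the mean inhibition of all tested compounds plus 3 SD, cut at about 73% in these data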;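 note: 0% = DMSO wells and 100% = reporter-only cells lacking LRH-1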
COUP-TFII inh: blocks human COUP-TFII nuclear receptor | P24468 | HEK293T NGFI-A luciferase reporter, luminescence | inhibition, % at 8.6 µM | actives 0.7% (n = 370,000) | AID 686940;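 active = inhibition above a per-plate cutoff, mean inhibition of test wells between control levels plus 3 SD, cut at about 38% in these data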;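 note: cells cotransfected with COUP-TFII expression vector driving the NGFI-A reporter; 0% = median of COUP-TF2 test wells and 100% = reporter-only cells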
NCOA3 inh: inhibits human SRC3 coactivator | actives 0.17% (n = 360,000) | HEK293 GAL4-SRC3 luciferase reporter, luminescence | inhibition, % at 3.6 µM;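 active = inhibition above a per-campaign cutoff, the mean of all compounds plus 3 SD, cut at about 60% in these data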;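 note: 0% = DMSO-treated cells and 100% = gossypol-treated cells at 36 µM; higher means less SRC3-driven luciferase light from the GAL4 reporter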
VP16 Luc counter: counter-screen for COUP-TFII antagonists: inhibitors of VP16; shares compounds with COUP-TFII inh; actives 25% (n = 2,500); AID 687007; HEK293 Gal4-VP16 luciferase reporter, luminescence; inhibition, % at 8.5 µM; in the data active = inhibition above about 13%
COUP-TFII conf: confirmation of human COUP-TFII (NR2F2) inhibitors; shares compounds with COUP-TFII inh; HEK293 NGFI-A luciferase reporter, luminescence; inhibition, % at 8.5 µM; actives 45% (n = 2,500); AID 687008;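 active = mean inhibition over three repeats above a set limit taken from the earlier primary screen, cut at about 38% in these data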;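 note: 100% = cells given the luciferase reporter alone without the COUP-TF2 vector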
Active calls of the source: *; nt = no result shown.

SMILES	NCOA2 inhibitor	SRC1 inh	GalR3 antag	LRH-1 inv ag	COUP-TFII inh	NCOA3 inh	VP16 Luc counter	COUP-TFII conf
O=C(NCCN1CCC2(CC1)C(=O)NCN2c1ccccc1)c1ccccc1F	2	nt	-4	nt	-6	nt	nt	nt
CC[C@]12CCN(CC3(O)CC3)C(Cc3ccc(O)cc31)C2(C)C	20	nt	-2	nt	5	nt	nt	nt
COC(=O)C1=C(c2ccc(OC(F)(F)F)cc2)C[C@@H]2CC[C@H]1N2C(=O)NCc1ccco1	10	nt	-6	nt	11	nt	nt	nt
COC(=O)C1CC(OC(C)=O)C(=O)[C@H]2C1(C)CC[C@H]1C(=O)OC(c3ccoc3)CC12C (some centres not stated)	-6	nt	1	nt	-1	nt	nt	nt
COc1ccc(-c2cc(-c3ccccc3)[n+](C)c(-c3ccccc3)c2)cc1	-15	46	-6	74*	46*	70*	16*	53*
CN1CC[C@@H]2CN[C@H](c3ccccc3)C[C@@H]21	1	nt	-7	nt	-2	nt	nt	nt
O=C(Nc1ccccc1)c1cccn(Cc2ccccc2)c1=O	1	-46	-8	-43	8	-21	nt	nt
COC1CC=C2CCN3CCC4=C(CC(=O)OC4)C23C1 (configuration not stated)	-11	nt	-2	nt	-16	nt	nt	nt
CCC1CN2CCc3cc(OC)c(OC)cc3C2CC1CC1NCCc2c1[nH]c1ccc(O)cc21 (configuration not stated)	69*	96*	-5	98*	91*	95*	24*	90*
CC1CC(C)(O)CC(C(O)CC2CC(=O)NC(=O)C2)C1=O (configuration not stated)	72*	94*	-1	98*	87*	93*	5	75*
O=S(=O)(c1ccc(Cl)cc1)N1Cc2ccc(Br)cc2-n2nncc2C1	20	nt	-9	nt	9	nt	nt	nt
COC(=O)C1=C(c2ccc(-c3ccccc3)c(F)c2)C[C@@H]2CC[C@H]1N2C(=O)NCCOc1ccccc1	16	2	-8	-2	9	24	nt	nt
O=C(NCCN1CCC2(CC1)C(=O)NCN2c1ccccc1)c1cccs1	-52	nt	-6	nt	-13	nt	nt	nt
c1ccc(-c2nc3ccccc3nc2-c2ccc(CN3CCC(n4nnc5ccccc54)CC3)cc2)cc1	18	nt	-8	nt	26	nt	nt	nt
O=C(c1ccccc1)N1Cc2cc(Br)ccc2-n2nncc2C1	-9	nt	-4	nt	-9	nt	nt	nt
O=C(Nc1ccncc1)c1cccn(Cc2ccccc2)c1=O	14	14	10	38	66*	16	-5	51*
COC(=O)c1ccc(NC(=O)CSc2nc3ccc(N4C(=O)C5C6C=CC(C6)C5C4=O)cc3s2)cc1 (configuration not stated)	50	-15	-4	39	64*	34	-25	37
CCC(C)(O)C(=O)OC1C(=O)OC2CC3C(C)=CC(O)C(O)C3(C)C3C4(O)OCC23C1C(C)C4O (configuration not stated)	29	53	-7	97*	75*	71*	10	62*
O=C(Nc1ccc(OC(=O)N2CCCC2)cc1)N1CCOCC1	14	-14	-6	-8	5	9	nt	nt
O=C(Nc1ccc(OC(=O)N2CCCCC2)cc1)N1CCOCC1	84*	44	-3	56	78*	48	29*	19
CCOC(=O)[C@]12Cc3cc(C)ccc3[C@H]1N(CCC(=O)OC)C(=O)c1ccccc12	-4	nt	-6	8	23	nt	nt	nt
COc1ccc(CC2C(=O)NC(C)C(=O)N(C)C3C(=O)N(C)C(Cc4ccc(O)c(c4)Oc4ccc(cc4)C3O)C(=O)NC(C)C(=O)NC(C)C(=O)N2C)cc1 (configuration not stated)	75*	96*	-3	99*	89*	94*	27*	91*
C=C(C=O)CC1CC(O)[C@]2(C)OC3CC4OC5C[C@]6(C)O[C@]7(C)CCC8OC9C[C@]%10(C)OC%11C(C)=CC(=O)OC%11CC%10OC9C[C@@H](C)C8OC7CC6O[C@]5(C)C/C=C\C4OC3CC2O1 (some centres not stated)	nt	nt	nt	nt	76*	nt	1	9
O=C1C(=O)c2ccccc2-c2ccccc21	95*	95*	3	103*	109*	95*	96*	110*
CN(c1ccc(OCC(=O)N2CCN(C/C=C/c3ccccc3)CC2)cc1)S(=O)(=O)c1cccs1	-6	7	-9	10	38*	21	7	38*
SMILES	NCOA2 inhibitor	SRC1 inh	GalR3 antag	LRH-1 inv ag	COUP-TFII inh	NCOA3 inh	VP16 Luc counter	COUP-TFII conf
COc1ccc(CC2=NCCc3cc(OC)c(OC)cc32)cc1OC	-11	16	-5	-10	-6	-4	nt	nt
CN1C2CCC1C(C(=O)Oc1ccccc1)C(c1ccc(Cl)cc1)C2 (configuration not stated)	-32	nt	-7	nt	1	nt	nt	nt
COc1ccc(OC(=O)N(C)C[C@H]2OCc3cnnn3CCCC(=O)N([C@@H](C)CO)C[C@@H]2C)cc1	14	nt	-5	nt	-5	nt	nt	nt
C=Cc1cc(OC)c2c(c1)c(=O)oc1c2cc(OC)c2c(O)ccc(C3OC(C)C(O)C(C)(O)C3O)c21 (configuration not stated)	66*	34	-5	27	59*	38	24*	26
COc1ccc(Cc2nccc3cc(OC)c(OC)cc23)cc1OC	-11	10	nt	36	40*	4	-3	14
O=C(NC(CCC(O)CO)P(=O)(Oc1ccccc1)Oc1ccccc1)OCc1ccccc1 (configuration not stated)	11	nt	nt	nt	-38	nt	nt	nt
Cc1ccccc1-[n+]1c(-c2ccccc2)cc(-c2ccccc2)cc1-c1ccccc1	30	44	-9	70	68*	67*	22*	77*
CC1CCC/C=C/C2CC(O)CC2C(O)/C=C/C(=O)O1 (configuration not stated)	26	9	3	77*	59*	59	8	34
C=C(CC1CC(O)[C@]2(C)OC3CC4OC5C[C@]6(C)O[C@]7(C)CCC8OC9C[C@]%10(C)OC%11C(C)=CC(=O)OC%11CC%10OC9C[C@@H](C)C8OC7CC6O[C@]5(C)C/C=C\C4OC3CC2O1)C(=O)O (some centres not stated)	-2	-1	-5	10	-10	14	nt	nt
CCOC(=O)[C@]12Cc3ccc(C)cc3[C@H]1N(C1CCCCC1)C(=O)c1ccccc12	-3	nt	6	52	50*	nt	17*	30

Source: PubChem
